Test results: PubChem BioAssay (NCI)
The panel holds about 79,000 compounds, 15% with a hit somewhere; the sample as a whole holds those more often. No stated cut-off is given here; in the data, active means growth inhibition above about 70%; inactive means the rest.

Columns and labels:
[1] = NCI Yeast Anticancer Drug Screen. Data for the rad50 strain (AID 155);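 further: 0% = growth of vehicle-only cultures of the same strain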; conditions: S. cerevisiae rad50 strain growth inhibition; at 50.0 µM; active compounds read high
Method in brief: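 Vehicle-treated cultures provide the reference for the growth inhibition reported for compound-exposed, repair-deficient yeast.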

[2] = NCI Yeast Anticancer Drug Screen. Data for the mec2-1 strain (AID 157); conditions: S. cerevisiae mec2-1 strain, at 50.0 µM, active compounds read high
Method in brief: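 mec2-1 yeast strain, carrying an alteration in DNA damage repair or cell cycle control, was exposed to compounds; growth inhibition was measured relative to vehicle-treated controls.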

[3] = NCI Yeast Anticancer Drug Screen. Data for the sgs1 mgt1 strain (AID 161);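 further: 0% = growth of cultures given vehicle only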; conditions: S. cerevisiae sgs1 mgt1 strain, at 50.0 µM, active compounds read high
Method in brief: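 Percent growth inhibition was derived by comparing compound-exposed mutant yeast with vehicle-exposed cultures. The strain carries alterations in DNA damage repair.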

[4] = NCI Yeast Anticancer Drug Screen. Data for the cln2 rad14 strain (AID 165);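 further: 0% = growth equal to vehicle treated cultures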; conditions: S. cerevisiae cln2 rad14 strain, at 50.0 µM, active compounds read high
Method in brief: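 Yeast carrying cln2 and rad14 alterations (cell cycle control and DNA damage repair) were exposed to compounds. Growth inhibition was measured against vehicle-treated controls.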

[5] = NCI Yeast Anticancer Drug Screen. Data for the bub3 strain (AID 167); conditions: S. cerevisiae bub3 mutant strain, at 50.0 µM, active compounds read high
Method in brief: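 Mutant yeast screening strain plus compound; vehicle-treated cultures serve as the 0% inhibition reference.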

[6] = NCI Yeast Anticancer Drug Screen. Data for the mlh1 rad18 strain (AID 175); conditions: S. cerevisiae mlh1 rad18 strain growth inhibition; at 50.0 µM; active compounds read high
Method in brief: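 Growth inhibition of the yeast strain was measured after compound exposure and expressed relative to vehicle-treated controls. The strain carries defined defects in DNA damage repair.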

Measured: growth inhibition

CCC(C)(C)c1ccccc1
inactive: [1] 13.2% | [2] 6% | [3] 20% | [4] 10.9% | [5] 8.95% | [6] 15.3%

C=CCN(CC=C)c1ccccc1
inactive: [1] 24.1% | [2] 5.6% | [3] 25.4% | [4] 19.2% | [5] 14.6% | [6] 34.4%

N#C/C(=C\c1cc(Br)cc(Br)c1O)c1ccc([N+](=O)[O-])cc1
inactive: [1] -2.7% | [2] -10.9% | [3] -6.8% | [4] 17.1% | [5] 22.3% | [6] -2.6%

CCCCc1c(OCC)cc2n(CC)c3ccccc3n2c1=O
inactive: [1] -8.45% | [2] -9.85% | [3] 0.8% | [4] -10.9% | [5] -45% | [6] -11.9%

CC1(C2(C)CC2(Br)Br)CC1(Br)Br (centres undefined)
inactive: [1] 11.4% | [2] -0.65% | [3] 11.3% | [4] 15.8% | [5] -2.5% | [6] -0.65%

CC1(C(=O)O)CCC2(C)CCC3(C)C(=CC(=O)C4C5(C)CCC(OC6OC(C(=O)O)C(O)C(O)C6OC6OC(C(=O)O)C(O)C(O)C6O)C(C)(C)C5CCC43C)C2C1 (centres undefined)
inactive: [1] 13.6% | [2] 3.95% | [3] -2.25% | [4] 24.8% | [5] 15.8% | [6] 19.2%

COc1cccc(C2OC(N)=C(O)C2=O)c1 (centres undefined)
inactive: [1] -10.8% | [2] 1.9% | [3] 3.6% | [4] -11.2% | [5] 2.45% | [6] 22.2%

Cn1c(=O)c2[nH]c(Br)nc2n(C)c1=O
inactive: [1] -12% | [2] -13.4% | [3] 5.4% | [4] -4.25% | [5] 13.3% | [6] -12.2%

S=C1N(/N=C/c2c3ccccc3cc3ccccc23)C(=Nc2ccccc2)C(=Nc2ccccc2)N1c1ccccc1
inactive: [1] 16.9% | [2] -4.55% | [3] -6.35% | [4] 24.9% | [5] 16.6% | [6] -7.55%

CS(=O)(=O)Nc1ccc2ccccc2c1
inactive: [1] -33.8% | [2] 18.8% | [3] -22.5% | [4] 5.1% | [5] -3.05% | [6] -3.7%

Cn1c(=O)ccc2c(=O)c3c(ccc4ccccc43)oc21
inactive: [1] -10.1% | [2] -12.3% | [3] -28.1% | [4] -10.1% | [5] -7.05% | [6] -23.9%

Cc1cccn2nnnc12
inactive: [1] -7.75% | [2] -12.2% | [3] -9.1% | [4] 9% | [5] 1.65% | [6] -10.8%

O=S(=O)(Oc1ccc(OS(=O)(=O)c2ccccc2)cc1)c1ccccc1
inactive: [1] -8.8% | [2] 1% | [3] -0.3% | [4] 0.05% | [5] 12.5% | [6] 14.6%

COC(=O)NN1C(C)=C(C(=O)OC)C2(C#N)C(C(=O)OC)=C(C)N(NC(=O)OC)C12N (centres undefined)
inactive: [1] -14.4% | [2] -26.6% | [3] -56% | [4] 9.85% | [5] 10.2% | [6] -18.4%

O=C1OC2C(O)C3CC1C2O3 (centres undefined)
inactive: [1] -8.15% | [2] -6.05% | [3] -5.5% | [4] -6.85% | [5] -2.25% | [6] 0.45%

CN1c2ccccc2Nc2cc(C#N)ccc21
inactive: [1] -0.7% | [2] -8.3% | [3] 14.8% | [4] -30.4% | [5] 19.2% | [6] 5.7%

CC(=O)C1C(=O)C(=O)N(c2ccc(S(N)(=O)=O)cc2)C1=O (centres undefined)
inactive: [1] -37.3% | [2] 1.3% | [3] 7.6% | [4] -32.7% | [5] -14.2% | [6] 8.05%

CC(=O)OC1CCC2(C)C(CCC34OC23CCC2(C)C(C(C)CCCC(C)C)CCC24C)C1(C)C (centres undefined)
inactive: [1] 45.4% | [2] 16.4% | [3] 39.5% | [4] 1% | [5] -1% | [6] 28.4%

Cc1ccc(S(=O)(=O)NCCN)cc1
inactive: [1] 9.45% | [2] 11.2% | [3] 24.2% | [4] -19.5% | [5] -6.4% | [6] -3.3%

COc1cc(OC)c(OC(=O)CCl)c(OC)c1
inactive: [1] -3.85% | [2] 1.3% | [3] 3.2% | [4] 1.7% | [5] 11.2% | [6] 17.4%

CC(Oc1ccccc1-c1ccccc1)C(=O)O (centres undefined)
inactive: [1] 6.95% | [2] -22.2% | [3] -5.9% | [4] 5.45% | [5] -1.9% | [6] 15.1%

CC(=O)[C@@]1(c2ccccc2)N(C(=O)c2ccccc2)[C@@]1(C)C(=O)c1ccccc1
inactive: [1] 22.1% | [2] 2.25% | [3] 14.4% | [4] 53.1% | [5] 3.85% | [6] -0.75%

Cc1ccc(N=C2SC(c3ccc(C)cc3)(c3ccc(C)cc3)c3ccccc32)cc1
inactive: [1] -35% | [2] 11.2% | [3] -3.9% | [4] -4.75% | [5] -7.15% | [6] -16.1%

Cc1ccc(C2=CSC3=NCCN23)cc1Cl
inactive: [1] -29.9% | [2] -43.8% | [3] 5.3% | [4] -6.3% | [5] -17.9% | [6] 23.4%

CSc1nc(NC(=O)O)c(N(C(C)=O)C(=O)O)c(=O)n1C
inactive: [1] -15.3% | [2] 0.6% | [3] 4.55% | [4] 19.7% | [5] -9.35% | [6] -13.5%

CCCC(=O)Nc1cn(COC)c(C(=O)N2C[C@@H]3C[C@]34C2=CC(=O)c2[nH]cc(C)c24)n1
inactive: [1] 28.2% | [2] 20.4% | [3] 34.4% | [4] 14.2% | [5] 26.2% | [6] 50.8%

O=C(CCCCCC(=O)N1CC(CCl)c2ccc([N+](=O)[O-])cc21)N1CC(CCl)c2ccc([N+](=O)[O-])cc21 (centres undefined)
inactive: [1] -28.8% | [2] -39.8% | [3] -15.6% | [4] -4.5% | [5] -2.9% | [6] -55.4%

CC(=O)Nc1cc([N+](=O)[O-])c2[nH]c(=O)c3ccccc3c2c1
inactive: [1] -7.7% | [2] -6.7% | [3] -12.4% | [4] -9.45% | [5] -3.2% | [6] -0.15%

CC(C)(C)OC(=O)NC(Cc1ccc(OC(C)(C)C)cc1)C(=O)N[C@H]1CC[C@H](C(=O)O)C1 (some centres undefined)
inactive: [1] -6.6% | [2] -1.25% | [3] -8% | [4] -7.85% | [5] 11.2% | [6] 10%

Cc1ccc(S(=O)(=O)NCCC(Cl)(Cl)Cl)cc1
inactive: [1] 21.6% | [2] 6.8% | [3] 1.05% | [4] 1.2% | [5] 38% | [6] 27.7%

O=C(CCC(=O)NO)NO
inactive: [1] 1.4% | [2] -12.6% | [3] 4.75% | [4] -17.7% | [5] -20.9% | [6] -15.9%

C1=NCCCCCCCN=Cc2ccccc2NCCNc2ccccc21
inactive: [1] 29.1% | [2] 23.8% | [3] 20.4% | [4] 32.4% | [5] 38.3% | [6] 44.6%

NC(=O)CS
inactive: [1] -14.3% | [2] -17.2% | [3] -21.8% | [4] -11.7% | [5] -14.1% | [6] -22.1%

CCCCCCC(O)C/C=C\CCCCCCCCO (centres undefined)
inactive: [1] 11.9% | [2] -20.9% | [3] 13.3% | [4] -27.6% | [5] 27.1% | [6] 18.4%

CCCc1[nH]nc(CCC(=O)N(Cc2ccccc2)Cc2ccccc2)c1CC
inactive: [1] -6.65% | [2] -26.4% | [3] 11.6% | [4] 2.3% | [5] -7.9% | [6] -18.1%

COc1ccc(OC)c(C#N)c1C#N (tested in a mixture with another compound)
inactive: [1] -25.1% | [2] 5.9% | [3] -0.15% | [4] -41.5% | [5] -3.35% | [6] -6.75%

O=C1NC(=O)C(c2ccc3c(c2)OCO3)N1 (centres undefined)
inactive: [1] -3.25% | [2] -10.6% | [3] -6% | [4] -30.9% | [5] -23.3% | [6] 7.05%

CC(C)(C)C(=O)C(C(c1ccccc1)N1CCOCC1)N1CCOCC1 (centres undefined)
inactive: [1] 21.7% | [2] -5.8% | [3] -33.6% | [4] -17% | [5] 5.7% | [6] -10.6%

CS(=O)(=O)CCCCCCCCCCC(=O)O
inactive: [1] -5.4% | [2] 13.6% | [3] 3.4% | [4] 3.95% | [5] 10.4% | [6] 15.4%
